About 83,000 compounds went through this panel and 20% of them were active in at least one assay; those are over-represented in the sample as a whole.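 Cells were grown in 96-well plates and exposed to the test compound at a single concentration for 48 hours; results are reported as percent growth, with values below 10 considered active.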 Active and inactive are the calls of the source.
Key:
Experiment in all cases: NCI-60 one-dose screen, 48 h (100 = growth as untreated, 0 = no growth, -100 = all killed)
Settings in all cases: 10 µM unless noted
[1] = test system: HCT-15 colon
[2] = test system: HT29 colon
[3] = test system: SNB-75 CNS
[4] = test system: SNB-19 CNS
[5] = test system: U251 CNS
[6] = test system: PC-3 prostate
[7] = test system: SK-MEL-5 melanoma
[8] = test system: UACC-62 melanoma
[9] = test system: LOX IMVI melanoma
[10] = test system: SK-MEL-28 melanoma
[11] = test system: SK-MEL-2 melanoma
[12] = test system: EKVX NSCLC
[13] = test system: SN12C renal
[14] = test system: UO-31 renal
[15] = test system: TK-10 renal
[16] = test system: ACHN renal
[17] = test system: CAKI-1 renal
[18] = test system: A498 renal
[19] = test system: CCRF-CEM leukemia
[20] = test system: MOLT-4 leukemia

Measured: growth

COc1ccc(CCn2cncc2-c2c[nH]c3ccccc23)cc1
inactive: [1] 93.1% | [2] 82.9% | [3] 44.4% | [4] 91.4% | [5] 95.7% | [6] 80.7% | [7] 88.2% | [8] 81.6% | [9] 88.3% | [10] 101% | [11] 88.6% | [12] 71.4% | [13] 80.8% | [14] 50.7% | [15] 141% | [16] 87% | [17] 68.7% | [18] 69.5% | [19] 101% | [20] 93.1%

COc1cc(NC(=O)CSc2nc3ccc(C)cc3c(=O)n2Cc2ccccc2)cc(OC)c1OC
active: [3] -5.79%
inactive: [1] 84.4% | [2] 70.6% | [4] 89.8% | [5] 57.6% | [6] 74.1% | [7] 39.3% | [8] 53.2% | [9] 61.7% | [10] 75.1% | [11] 57.2% | [12] 84.9% | [13] 83.5% | [14] 71.4% | [15] 55.4% | [16] 38% | [17] 82.4% | [18] 14.1% | [19] 94.1%

O=C(NO)c1ccc(-n2nc(-c3ccccc3)c3ccccc32)cc1
inactive: [1] 18.5% | [2] 41.7% | [3] 12.1% | [4] 47.4% | [5] 34.4% | [6] 46.7% | [7] 57.6% | [8] 34.5% | [9] 24.8% | [10] 72.5% | [11] 90.9% | [12] 42.3% | [13] 32.9% | [14] 34.6% | [15] 31.5% | [16] 26.9% | [17] 45.6% | [18] 58.8% | [19] 12.9% | [20] 26.9%

COc1cc(/C=C/C(=O)c2nc3cc(F)ccc3nc2C)cc(OC)c1OC
active: [19] -4.9% | [20] -18.6%
inactive: [1] 48.1% | [2] 68.5% | [3] 89.9% | [4] 77.9% | [5] 36.7% | [6] 68.1% | [7] 81% | [8] 62.2% | [9] 20.8% | [10] 61.3% | [11] 64.6% | [12] 201% | [13] 66.1% | [14] 61.1% | [15] 103% | [16] 87.3% | [17] 106% | [18] 98%

COc1ccc(/C=C/c2nc(Nc3ccc(S(=O)(=O)Nc4nc(C)cc(C)n4)cc3)c3ccccc3n2)cc1
active: [18] 7.8%
inactive: [1] 50.5% | [2] 62.2% | [3] 85.7% | [4] 75.6% | [5] 69.7% | [6] 77.5% | [7] 61.1% | [8] 20.8% | [9] 26.3% | [10] 87.4% | [11] 75.2% | [12] 72% | [13] 76.8% | [14] 51.8% | [15] 71.1% | [16] 57.7% | [17] 53.1% | [19] 61.5% | [20] 65.7%

O=C(Nc1ncc(Cc2cc(Cl)ccc2Cl)s1)c1cccs1
inactive: [1] 23.5% | [2] 24.3% | [3] 72.5% | [4] 72.9% | [5] 51.8% | [6] 53.4% | [7] 42.9% | [8] 36.7% | [9] 43.3% | [10] 63.7% | [11] 50.5% | [12] 64% | [13] 65.4% | [14] 62.5% | [15] 68.4% | [16] 60.8% | [17] 42.4% | [18] 65.3% | [19] 49.6% | [20] 63.2%

COc1ccc(/C=C/c2nc(Nc3cccc(NC(C)=O)c3)c3ccccc3n2)cc1
inactive: [1] 70.9% | [2] 85% | [3] 90.5% | [4] 92.4% | [5] 88.5% | [6] 90% | [7] 87.5% | [8] 44.2% | [9] 59.3% | [10] 104% | [11] 91.9% | [12] 94.3% | [13] 89.1% | [14] 68.3% | [15] 92.7% | [16] 78.3% | [17] 67.4% | [19] 82.5% | [20] 87%
active: [18] 9.66%

CCN1C(=O)N(CC)C2Nn3c(s/c(=C\c4ccc(OC)cc4)c3=O)=NC21 (stereo unspecified)
inactive: [1] 32.2% | [2] 83.1% | [4] 53.1% | [5] 39.3% | [6] 44.1% | [7] 47.6% | [8] 34.1% | [9] 53.6% | [10] 62.8% | [11] 51.9% | [12] 82.2% | [13] 62.6% | [14] 48.6% | [15] 11.2% | [16] 42.7% | [17] 31.9% | [19] 53.2%
active: [3] 8.85% | [18] -2.46%

COc1ccc(/C=C2\COc3ccc(-c4ccccc4)cc3C2=O)c(OC)c1
inactive: [1] 84.3% | [2] 76.7% | [3] 65.5% | [4] 103% | [5] 84.6% | [6] 78.2% | [7] 81.2% | [8] 74.1% | [9] 79% | [10] 108% | [11] 101% | [12] 161% | [13] 83.8% | [14] 86.2% | [15] 94.8% | [16] 93% | [17] 116% | [18] 128% | [19] 71.2% | [20] 57.9%

OC(c1ccc(F)c(C(F)(F)F)c1)c1cnccc1NC1CCCCC1 (stereo unspecified)
inactive: [1] 64.7% | [2] 14.3% | [3] 68.7% | [4] 82.9% | [5] 63.5% | [6] 58.7% | [7] 49.4% | [8] 71.2% | [9] 69.7% | [10] 84.8% | [11] 89.6% | [12] 69.3% | [13] 65.3% | [14] 49.6% | [15] 71.1% | [16] 81.9% | [17] 64.3% | [18] 59.6% | [19] 57.2% | [20] 56%

C[C@H]1[C@H](C)CC[C@]2(C(=O)Nc3ccc4ncccc4c3)CC[C@]3(C)C(=CC[C@@H]4[C@@]5(C)CCCNC(C)(C)[C@@H]5CC[C@]43C)[C@H]12
inactive: [3] 78.2% | [11] 90.5% | [12] 76.6% | [15] 102% | [17] 26.7% | [18] 98.3%
active: [1] -83.7% | [2] -88.5% | [4] -59.6% | [5] -86.3% | [6] -4.73% | [7] -18.8% | [8] -74.5% | [9] -89.7% | [10] -67.3% | [13] -86.1% | [14] -76.5% | [16] -75.1% | [19] -25.5%

CCNc1nc2cc(Nc3ccnc4cc(Cl)ccc34)ccc2o1
inactive: [1] 40.9% | [2] 31.5% | [3] 83.7% | [4] 84.4% | [5] 74.4% | [6] 64.3% | [7] 48.2% | [8] 70.9% | [9] 58.5% | [10] 80.7% | [11] 81.2% | [12] 86% | [13] 79.3% | [14] 70.2% | [15] 81.9% | [16] 88.2% | [17] 71.9% | [18] 47% | [19] 76.8%

NS(=O)(=O)c1ccc(CCN2C(=O)c3cc(Cl)c(Cl)cc3C2=O)cc1
inactive: [1] 103% | [2] 89.3% | [3] 98.3% | [4] 109% | [5] 102% | [6] 99.2% | [7] 105% | [8] 103% | [9] 98.2% | [10] 110% | [11] 96.5% | [12] 103% | [13] 107% | [14] 93% | [15] 88.5% | [16] 105% | [17] 96.6% | [18] 104% | [19] 98% | [20] 92.4%

Cn1ccc2c1CC1CN(Cc3ccco3)C(=O)C1C2C(=O)O (stereo unspecified)
inactive: [1] 95.8% | [2] 101% | [3] 74.3% | [4] 98% | [5] 97.3% | [6] 100% | [7] 102% | [8] 95.5% | [9] 94.6% | [10] 101% | [11] 99.2% | [12] 91.1% | [13] 97.2% | [14] 89.6% | [15] 102% | [16] 105% | [17] 94.1% | [18] 98.3% | [19] 105% | [20] 103%

C=C(C)[C@@H]1CC[C@]2(C(=O)N[C@@H](Cc3ccccc3)C(=O)OC)CC[C@]3(C)[C@H](CC[C@@H]4[C@@]5(C)CCC(=O)C(C)(C)[C@@H]5CC[C@]43C)[C@@H]12
inactive: [1] 94% | [2] 70.1% | [3] 87.1% | [4] 104% | [5] 85.2% | [6] 52.3% | [7] 95.2% | [8] 56.9% | [9] 73.9% | [10] 97.9% | [11] 75.8% | [12] 85.4% | [13] 95.3% | [14] 75.7% | [15] 90.9% | [16] 90.5% | [17] 45.5% | [18] 84% | [19] 84.7% | [20] 64.6%

COc1cc2c3c(c4c5ccccc5[nH]c4c2c(OC)c1OC)C(=O)N(CCN1CCOCC1)C3=O
active: [20] 6.55%
inactive: [1] 50% | [2] 34.2% | [3] 86.4% | [4] 51.9% | [5] 51.8% | [6] 48.4% | [7] 54.7% | [8] 43.3% | [9] 45% | [10] 99.2% | [11] 73.9% | [12] 91.2% | [13] 47.8% | [14] 52.4% | [15] 76.2% | [16] 35.2% | [17] 40.9% | [18] 54.1% | [19] 23.1%

From PubChem BioAssay (NCI)
